Experimental data taken from PubChem BioAssay AID463173 (ICCB-Longwood Screening Facility, Harvard Medical School, 2010).
Out of some 52,000 compounds screened, about 4,300 (8.3%) were called active. Many of the other results were omitted from the sample, so actives are more common in it than they were. Unmarked numbers belong to inactive results. Rule as the data show it: active = survival mostly below about 52% (no sharp cut-off); inactive = mostly above about 56%.

Test system: DeltatarO mutant
Test: growth inhibition of S. aureus wild type versus tarO mutant, primary screen, teichoic acid synthesis inhibitors, RN4220, OD600 (AID 463173)
Settings: OD600, 18 h, active compounds read low, screened at 18.75 µg/mL (by protocol)

Row | SMILES | survival
1 | COc1cccc(NC(=O)Cn2c(=O)n(CCCC(=O)NCc3ccc4c(c3)OCO4)c(=O)c3ccccc32)c1 | 115%
2 | COc1cc(NC(=O)CC(C)S(=O)(=O)c2ccc3c(c2)CCN3C(C)=O)cc(OC)c1OC (stereo not drawn) | 92%
3 | O=C1C2C3c4ccccc4C(c4ccccc43)C2C(=O)N1Cc1ccccn1 (stereo not drawn) | 83%
4 | Cc1cc(Nc2cccc(C(F)(F)F)c2)nc2ccc(NC(=O)c3ccc(=O)[nH]c3)cc12 | 37% (active)
5 | CCN(CC)CCNC(=O)c1sc2nc(C)cc(C)c2c1-n1cccc1 | 86%
6 | O=C(Nc1c(C(=O)N2CCN(c3ccccc3F)CC2)oc2ccccc12)c1ccccc1F | 75%
7 | COc1cc(Nc2nc(SCc3ccc(Cl)cc3)nc3ccccc23)cc(OC)c1 | 91%
8 | COc1ccccc1CNC(=O)C(C)n1ccc2cc(S(=O)(=O)N3CCCC3)ccc21 (stereo not drawn) | 81%
9 | CCc1ccc(C2c3c(-c4ccccc4O)n[nH]c3C(=O)N2Cc2cccnc2)cc1 (stereo not drawn) | 34% (active)
10 | O=C(NCc1ccccc1Cl)c1ccc2c(c1)N(Cc1ccccc1)C(=O)CS2 | 101%
11 | CCC(=O)Oc1c(Sc2ccc(C)cc2)c(C)nn1-c1ccccc1 | 71%
12 | Cn1nc(C(=O)NCc2cccc(Cl)c2)c2c1-c1ccccc1SC2 | 74%
13 | COc1ccc(S(=O)(=O)Nc2ccc(-c3cn4ccsc4n3)cc2)cc1C | 128%
14 | COc1ccccc1OCCSc1nc2ccccc2n1CC(=O)N1CCOCC1 | 94%
15 | CCOc1ccc(NC(=O)c2cnn3c2NC(C)=C(C(=O)Nc2ccc(Cl)cc2)C3c2ccc(OC)c(OC)c2)cc1 (stereo not drawn) | 59%
16 | COc1ccc(OC)c(C(=O)CC2(O)C(=O)N(Cc3ccccc3C)c3ccccc32)c1 (stereo not drawn) | 165%
17 | COc1ccc2[nH]c(=O)c(CN(CCO)S(=O)(=O)c3ccc(Cl)c(C(F)(F)F)c3)cc2c1 | 98%
18 | O=C(c1ccc2c(c1)N(Cc1ccc(F)cc1)C(=O)c1ccccc1S2(=O)=O)N1CCCCCC1 | 71%
19 | COc1cccc(NC(=O)c2sc3nc(C)c(C(=O)Nc4ccc(C)cc4C)c(-c4ccco4)c3c2N)c1 | 79%
20 | COCCCNC(=O)CCC(=O)N1Cc2ccccc2Oc2ncccc21 | 84%
21 | Cc1ccccc1-n1c(SCC(=O)N(C(C)C)C(C)C)nnc1-c1cccnc1 | 99%
22 | COc1ccc(-c2cc3nccc(C4CCN(C(=O)OC(C)(C)C)CC4)n3n2)cc1 | 102%
23 | Cc1oc2ncn(C)c(=O)c2c1C(=O)Nc1ccc(F)cc1 | 72%
24 | COc1ccc(-c2ccc(Nc3ccc(C(=O)N4CCCCCC4)cc3)nn2)cc1 | 71%

Row | SMILES | survival
25 | CN(C)/C=C(\C#N)c1nc2ccccc2[nH]1 | 73%
26 | Fc1ccc(-c2nc(Nc3ccc(F)c(Cl)c3)nc3c2COc2ccccc2-3)cc1 | 55%
27 | CCOC(=O)c1[nH]c2c(c1Cc1ccccc1)C(=O)CC(c1ccc(Cl)cc1)C2 (stereo not drawn) | 92%
28 | CN1CCc2nc3sc(C(=O)Nc4ccccc4C(F)(F)F)c(N)c3cc2C1 | 150%
29 | CCCc1nn2c(=O)cc(COC(=O)c3ccccc3NC(=O)c3ccc(OCC)cc3)nc2s1 | 49%
30 | COc1cc(NS(=O)(=O)c2ccc3c(c2)CC(=O)N3)cc(OC)c1OC | 74%
31 | COc1ccc(N(CC(C)C)S(=O)(=O)c2nnc(NC(=O)c3cccs3)s2)cc1 | 42% (active)
32 | Cc1cc(NC(=O)CSc2nc3c([nH]c4ccccc43)c(=O)n2-c2cccc(Cl)c2)no1 | 73%
33 | CCOc1ccc(CNCCSc2nnnn2C)cc1OC | 65%
34 | CCOC(=O)c1ccc(NC(=O)Cn2cc(C(=O)c3cccs3)c3ccccc32)cc1 | 62%
35 | COc1cccc(OCCn2c(-c3ccc(Br)cc3)nc3ccccc3c2=O)c1 | 82%
36 | O=C(COc1ccc2oc3c(c2c1)CCCC3)Nc1ccc(Br)cc1 | 89%
37 | CCN(C(=O)CSc1nc2ncccc2[nH]1)c1ccc(C(C)C)cc1 | 43% (active)
38 | CCc1ccc(-n2nc(CO)c(C(=O)NCc3cccs3)n2)cc1 | 60%
39 | CC1CCN(C(=O)CSc2n[nH]c(-c3ccc(F)cc3)n2)CC1 | 92%
40 | CC(C)c1cc(C(=O)NCc2ccccc2)no1 | 54%
41 | Cc1cc(C)cc(Nc2cc(C)nc3nc(-c4ccco4)nn23)c1 | 94%
42 | COc1ccc(CCNC(=O)CCCn2c(=O)c3ccccc3n(Cc3ccccc3C)c2=O)cc1OC | 85%
43 | O=C(C1CCCCC1)N1CCN(c2ncnc3c2cnn3-c2ccccc2)CC1 | 101%
44 | O=C(Cn1ncc2c3ccccc3n(Cc3ccccc3F)c2c1=O)NCCCc1ccccc1 | 81%
45 | Cc1cc(F)ccc1-n1nnc(C(N)=O)c1C | 76%
46 | CC(C)C(OC(=O)c1cccs1)C(=O)NC1CCCC1 (stereo not drawn) | 96%
47 | Cc1ccc(CNc2ncnc3c2c(-c2ccccc2)cn3-c2ccccc2)cc1 | 90%
48 | O=C(CN1C(=O)CCSc2ccccc21)Nc1ccccc1F | 85%

Row | SMILES | survival
49 | COc1ccccc1NC(=O)CC(C)n1nc(C)cc1C (stereo not drawn) | 67%
50 | Cc1cc(C)c2c(n1)SCCN2C(=O)Nc1ccc(C(=O)Nc2cc(Cl)ccc2C)cc1 | 97%
51 | COc1cc(OC)cc(C(=O)Nc2cc(-c3nc4cc(Cl)ccc4o3)ccc2Cl)c1 | 71%
52 | Cc1ccc(C)c(Oc2nc3c(c(=O)n(C)c(=O)n3C)n2Cc2ccccc2)c1 | 32% (active)
53 | COCCCNC(=O)c1ccc2nc(Cc3ccc(OC)cc3)oc2c1 | 69%
54 | Cc1ccc2[nH]c(=O)c3cc(C(=O)NCCc4ccc(Cl)cc4)sc3c2c1 | 74%
55 | O=C(O)C1C2C=CC(C2)C1C(=O)NCCO (stereo not drawn) | 82%
56 | CCc1ccc(Nc2ncnc3c2cnn3-c2cc(Cl)ccc2C)cc1 | 77%
57 | CCOc1ccccc1CNC(=O)c1cc(-c2ccc(C)c(C)c2)nc2ccccc12 | 74%
58 | CC(NC(=O)CSc1n[nH]c(-c2ccccc2Cl)n1)c1nc2ccccc2[nH]1 (stereo not drawn) | 72%
59 | COc1ccc(C(=O)N(Cc2ccc(N(C)C)cc2)CC2CCCO2)cc1 (stereo not drawn) | 63%
60 | COC(=O)c1cc2occc2n1CC(=O)Nc1ccc(C(C)C)cc1 | 93%
61 | O=C(CSc1nc2c(c(=O)[nH]1)CCC2)Nc1cccc(O)c1 | 86%
62 | CC(C)S(=O)(=O)c1oc(-c2ccc(F)cc2)nc1S(=O)(=O)c1ccc(F)cc1 | 22% (active)
63 | Cc1ccccc1CN1C(=O)c2ccccc2Sc2ccc(C(=O)NCc3ccccc3)cc21 | 37% (active)
64 | COc1ccc(N2CCN(S(=O)(=O)c3c(C)nc4sc(C)cn4c3=O)CC2)cc1 | 92%
65 | CCc1ccc(NC(=O)Cn2c(=O)n(CCCC(=O)NCc3ccc4c(c3)OCO4)c(=O)c3ccccc32)cc1 | 93% (active)
66 | Cc1cccc(COc2ccc(-c3cc(C(F)(F)F)n4nc(C)cc4n3)cc2)c1 | 9% (active)
67 | COc1cc(Cl)c(NC(=O)c2cc(S(=O)(=O)N3CCCCC3)c[nH]2)c(OC)c1 | 119%
68 | Cc1nc(N2CCCC2)c2c(C(=O)Nc3ccc(Br)cc3F)c(C)oc2n1 | 25% (active)
69 | O=C(CN1C(=O)COc2ccc(Cl)cc21)Nc1ccc(F)cc1 | 67%
70 | Cc1ccc2c(CC(=O)Nc3cccc(Cl)c3C)coc2c1 | 100%
71 | CCC1CCCCN1C(=O)Cn1c(=O)n(CC2CCC(C(=O)NC)CC2)c(=O)c2sccc21 (stereo not drawn) | 102%
72 | Cc1noc(C)c1S(=O)(=O)Nc1ccc(C(=O)Nc2ccc(Br)cc2)cc1 | 36% (active)

Row | SMILES | survival
73 | O=C(Nc1nnc(S(=O)(=O)N2CCCCCC2)s1)c1ccccc1F | 47% (active)
74 | CCCCCCSc1n[nH]c(=O)[nH]c1=O | 78%
75 | O=C(NC12CC3CC(CC(C3)C1)C2)N1CCC(O)(c2ccc3c(c2)OCO3)CC1 | 81%
76 | COc1cc(/C=C(\C#N)c2nc3ccc(C)cc3[nH]2)ccc1OC(C)C | 46% (active)
77 | Cc1ccc(CNC(=O)Cn2c(SCC(=O)Nc3ccc(F)cc3)nc3ccccc32)cc1 | 126%
78 | COc1cccc(N2CCN(c3ccc4nnc(CCC(=O)O)n4n3)CC2)c1 | 89%
79 | C=Cn1c(=N)n(C)c2ccccc21 | 70%
80 | CCc1ccc(S(=O)(=O)c2nnn3c2nc(N2CCC(C(N)=O)CC2)c2cc(Cl)ccc23)cc1 | 69%
81 | O=C(CSc1nc(-c2ccc(F)cc2)[nH]c1-c1ccc(F)cc1)Nc1ccc2c(c1)OCCO2 | 76%
82 | CCOC(=O)C1CCCN(C(=O)c2ccc3c(c2)N(Cc2ccccc2)C(=O)c2ccccc2S3=O)C1 (stereo not drawn) | 120%
83 | Cc1ccc2cc(CN(Cc3ccccc3)C(=O)C3CC3)c3nnnn3c2c1 | 100%
84 | Cn1cnc(S(=O)(=O)N2CCC(C(=O)Nc3ccc(F)cc3F)CC2)c1 | 91%
85 | COc1ccc(CCN(Cc2cc3cc(C)ccc3n3nnnc23)C(=O)N(C)C)cc1OC | 86%
86 | FC(F)(F)c1cc(-c2ccccc2)nc2cc(-c3ccccc3)nn12 | 59%
87 | Cc1nn(S(=O)(=O)c2ccc(C(C)C)cc2)c(C)c1S(=O)(=O)N1CCCCC1 | 79%
88 | O=C(CN1CCN(c2ncccn2)CC1)N(Cc1ccccc1)c1ccc(F)cc1 | 78%
89 | CCOC(=O)c1ccc(NC(=O)CSc2cc(-c3ccccc3)nc(C)n2)cc1 | 40% (active)
90 | O=C(NC1CCCC1)c1ccc(CSc2nc3cccnc3n2Cc2ccccc2F)cc1 | 37% (active)
91 | COc1ccc(-n2c(CNc3ccccc3Cl)nnc2SCC(N)=O)cc1 | 86%
92 | O=C(CN1C(=O)COc2ccc(S(=O)(=O)N3CCCCCC3)cc21)N1CCN(c2cccc(C(F)(F)F)c2)CC1 | 61% (active)
93 | COc1ccc(-c2nc3nc(C)cc(Nc4cccc(C(F)(F)F)c4)n3n2)cc1 | 63%
